# Experimental data taken from the supplement of paper PMC3334620.
# Whole data set: some 33,000 sequences, median “E-score (-0.5 to 0.5)” near -0.04, cut for the highest 2% near 0.36. This excerpt belongs to a sample that is enriched for the highest values.
# Target: T1, Hmlalpha2 (UniProt P0CY09)
# T1 sequence: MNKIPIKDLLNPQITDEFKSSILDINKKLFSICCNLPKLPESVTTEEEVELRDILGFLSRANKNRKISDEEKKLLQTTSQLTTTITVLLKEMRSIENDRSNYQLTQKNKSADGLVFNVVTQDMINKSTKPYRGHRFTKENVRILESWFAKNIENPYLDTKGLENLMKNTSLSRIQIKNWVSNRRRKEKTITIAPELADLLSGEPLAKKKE
# Assay: PBM E-score (8-mer binding enrichment) (E-score (-0.5 to 0.5)); higher = stronger / more preferred TF binding
# Conditions: protein concentration: 200 nM; construct: GST-full length
# Description: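 Universal 'all 10-mer' protein binding microarrays (Agilent AMADID 015681) probed with GST-tagged S. cerevisiae TFs (full-length or DBD) made by in vitro transcription/translation (PURExpress), about 100-200 nM. Bound TF was detected with fluorescent anti-GST. Each ungapped 8-mer (which stands for itself and its reverse complement) is scored by the PBM enrichment score (E-score), a modified Wilcoxon-Mann-Whitney statistic from -0.5 to +0.5, computed with the Universal PBM Analysis Suite. Scale: above 0.35 generally sequence-specific binding.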
row,Sequence,PBM E-score
1,ACGTTAAA,0.362
2,TACACAGA,0.424
3,GCGCGTAC,0.225
4,GATAAGTA,0.0843
5,TATTAATA,0.173
6,CTCCCATC,-0.242
7,CAACAAGA,0.225
8,GGCCTACC,-0.247
9,GTGTTGAA,0.398
10,CTCTGTAA,0.195
11,CCCGACAG,-0.191
12,GATTGTAA,0.247
13,GTGTTGCA,0.187
14,AGCAAGTC,-0.0673
15,ATGAGTCG,-0.0768
16,ACTTTACA,0.429
17,ACTTACAT,0.43
18,CGTACATA,0.363
19,ATGTTTTA,0.422
20,ATTACGTA,0.431
21,CTGGGATC,-0.141
22,GGTGTAAC,0.288

row,Sequence,PBM E-score
1,TAATTATA,0.245
2,ATCTACAG,0.151
3,GTTCTAGA,-0.00839
4,CCATAACA,0.333
5,GCTTAACA,0.378
6,GAGCTACC,-0.059
7,ATCATGTC,0.351
8,ACGGGGAA,-0.0619
9,ATGTTTCC,0.0968
10,CGTCCTTC,-0.152
11,CCATTAAG,-0.0773
12,AAACACGG,0.371
13,CGTAAGAA,0.106
14,AGATTTGC,-0.0168
15,AGGGTACG,0.0138
16,GCTGTGTA,0.437
17,ACATGTAT,0.454
18,CTATGAAG,-0.149
19,GGTCCGGA,-0.0474
20,ATAACAAG,0.352
21,GTTTGGCA,-0.0431
22,ACCCTGCA,0.0038

row,Sequence,PBM E-score
1,ATATGTTA,0.384
2,ACTTGGAT,0.0128
3,CCGATCAA,-0.0314
4,ATTTGTAA,0.344
5,TCAGCGGA,-0.169
6,AGCGTGTA,0.472
7,AAAGAGCT,-0.0941
8,CCGTAAAA,0.12
9,AGACGCCG,-0.154
10,AACTACAT,0.392
11,GAATGTTA,0.287
12,GTTATGTA,0.419
13,CCTGTAAG,-0.00273
14,TAGCGTAA,0.278
15,CCACAACA,0.0233
16,AACACATA,0.39
17,AACCATGT,0.368
18,AAGTAAAA,0.121
19,AGATACAG,-0.0238
20,CCCAGAAA,-0.0348
21,ACACAGCG,0.424
22,ATGTAGAG,0.376

row,Sequence,PBM E-score
1,CAAGATGA,-0.0169
2,CTACTACA,0.304
3,AGCATGCT,0.151
4,GGAAAGTA,-0.136
5,CTTCACCA,-0.283
6,CAGGGCCG,-0.121
7,CATGTGAC,0.19
8,CGGTGGAC,-0.136
9,CAAGTCTG,-0.00344
10,AATACATG,0.482
11,TGCTAACA,0.245
12,ACATGAAA,0.302
13,CACACGAG,0.152
14,GAGGATCA,-0.143
15,CGCAATGA,0.0708
16,GTGTCTCA,-0.0554
17,CCATGGTA,0.00138
18,AATCGGGG,-0.203
19,AACTACGT,0.186
20,ATACTATG,0.0473
21,ACCAGAGA,-0.144
22,TAGTGTCA,0.0999
